Hits are enriched below; roughly 4.1% of the tested compounds scored in any of these assays.
p-CIP stab down: p/CIP-EGFP fusion destabilizers, primary screen, fluorescence, F442A cells; 16 h; decrease of EGFP signal, % at 10 µM; 0.01% of 290,000 active;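 active = EGFP signal decrease of at least 30% at 10 µM or well 3 SD below plate mean, unless failing retest; inactive = the rest, including hits failing retest or dose response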
MPTP block: mitochondrial permeability transition pore inhibitors, primary screen, biochemical, isolated mouse mitochondria, absorbance | inhibition, % at 10 µM | Ca2+ swelling absorbance, 30 min | 1.4% of 360,000 active;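 active = inhibition of 50% or more, scaled per plate between neutral and stimulator controls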;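 also: 0% = DMSO wells given calcium and 100% = 1 mM EGTA wells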
GRIN3A LBD mod: binders of NR3A ligand-binding domain, primary screen, biophysical, differential scanning fluorimetry, uHTS. Glutamate receptor ionotropic, NMDA 3A (GRIN3A) ligand-binding domain. NR3A LBD differential scanning fluorimetry, Tm shift; 0% = protein alone, 100% = glycine-bound protein. Tm shift relative to glycine control, % at 25 µM. 2.5% of 340,000 active. AID 1259313, 2017;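 active = melting temperature shift of at least 10% of the positive control shift, at one fixed dose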
FAS-TE inh: FAS thioesterase domain inhibitors, primary screen, biochemical, fluorescence intensity, uHTS; Fatty acid synthase (Homo sapiens), P49327; recombinant FAS-TE, OMFH fluorogenic substrate, fluorescence endpoint; inhibition, % at 15 µM; 0.67% of 360,000 active; AID 602261, 2012;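 active = compounds whose normalised, plate-corrected inhibition of enzyme fluorescence in the single-dose primary screen is 50% or more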;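 also: 0% = DMSO with enzyme and 100% = substrate without enzyme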
MIN6 prolif: inducers of MIN6 beta-cell proliferation, primary screen, ATP luminescence, uHTS; MIN6 cells proliferation, ATPlite luminescence, 48 h; cells starved in 0.2% serum; 100% = growth in 10% serum; proliferation, % at 10 µM; 0.29% of 330,000 active;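 active = compounds whose signal lies at least 3.5 SD above the mean of all wells on their plate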;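 also: 0% = DMSO-treated cells in low-serum medium and 100% = 10% serum control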
Starred values were filed as active, the others as inactive; . = not tested or not shown.

SMILES	p-CIP stab down	MPTP block	GRIN3A LBD mod	FAS-TE inh	MIN6 prolif
COC(=O)c1cc(NS(=O)(=O)c2ccc(N3CCC(C)CC3)c([N+](=O)[O-])c2)cc(C(=O)OC)c1	-8	10	18*	36	0
CC(=O)Nc1ccc(S(=O)(=O)NC2CC(=O)N(c3ccc4c(c3)OCCO4)C2)cc1 (stereo unspecified)	.	0	17*	-2	5
COC(=O)c1ccc(CC2(C)C(=O)Nc3ccc(-c4cccc(C(F)(F)F)c4)cc32)o1 (stereo unspecified)	.	2	.	20	.
CCCCn1cnc2c(SCc3ccc(Br)cc3)nc(N)nc21	.	-1	-18	10	.
Cc1nc(NC(=O)c2ccccc2)sc1-c1csc(Nc2ccc(Cl)cc2)n1	-20	.	.	.	-6
O=C(Nc1cccc(F)c1)c1cccnc1NCCc1ccccc1	1	30	17*	29	-5
C/C(=N\NC(=O)c1cccc(N/N=C(\C)c2cc(O)ccc2O)c1)c1cc(O)ccc1O	-2	1	14*	13	-6
O=C(CSc1ccc2nnc(-c3cccnc3)n2n1)Nc1ccccc1F	.	0	.	-6	.
CC(=O)Nc1ccc(NC(=O)C(C)OC(=O)CN(C)S(=O)(=O)c2ccc(Cl)cc2)cc1 (stereo unspecified)	-4	-3	15*	-2	2
Oc1nc(Nc2ccc(F)cc2)sc1/C=C1\C=Nc2ccccc21	0	40	34*	1	-6
S=c1[nH]nc(-c2cccc(Cl)c2)n1Cc1ccccc1	-8	1	-3	-5	2
Cc1cc(C)c(NC(=O)C2C(=O)Nc3ccccc3C(=O)N2C(C)(C)C)c(C)c1 (stereo unspecified)	.	0	.	.	.
O=C(Nc1ccc(Cl)c(Cl)c1)N[C@@H]1CC[C@@H](CCn2cc(C3CCCCC3)nn2)O[C@@H]1CO	.	3	.	.	.
COc1cccc(C2c3c(oc4ccccc4c3=O)C(=O)N2CCCN2CCOCC2)c1 (stereo unspecified)	2	-1	-2	-1	0
COc1ccccc1C(=O)Oc1ccccc1C(=O)Nc1ccccc1	-6	3	-2	-4	-4
Cc1cccc(C(=O)NNC(=O)CN2C(=O)c3ccccc3C2=O)c1	-9	-1	0	-8	-1
COc1cc(NC(=O)COC(=O)/C=C/c2ccc(Cl)cc2Cl)cc(OC)c1	-1	3	14*	14	0
COC(=O)c1cc(NC(=O)c2ccccc2F)cc(C(=O)OC)c1	-1	-2	1	-2	-2
CC(=O)Nc1c(C#N)c(-c2ccccc2)c(C#N)c(=O)n1-c1ccc(C)cc1	.	1	.	-7	.
COc1ccc(-c2nc(SCC(=O)Nc3nccs3)c(-c3ccc(Cl)cc3)[nH]2)cc1	-8	1	15*	8	-6
O=[N+]([O-])c1cccc(-c2ccc(/C=N/NC(=S)Nc3ccccc3)o2)c1	-7	1	15*	29	-6
Cc1ccc(NS(=O)(=O)c2ccc(OCC(=O)Nc3cccc([N+](=O)[O-])c3)c(C)c2)cc1	-5	3	26*	37	-7
CC1CCC(C(C)C)C(OCC(O)CN2CCOCC2)C1 (stereo unspecified)	-3	0	2	-11	-2
NC(=O)c1ccsc1NC(=O)COC(=O)Cc1c[nH]c2ccccc12	.	0	26*	-3	1
Cc1nc(Nc2ccccc2Cl)sc1C(=O)Nc1ccccc1	-3	2	9	10	-3
SMILES	p-CIP stab down	MPTP block	GRIN3A LBD mod	FAS-TE inh	MIN6 prolif
O=C(NCc1ccc(F)cc1)c1ccc(S(=O)(=O)Nc2cccc(C(F)(F)F)c2)cc1	-1	30	29*	23	-4
O=C(CN1CCN(S(=O)(=O)c2ccc(Br)cc2)CC1)N/N=C/c1ccc(Cl)c([N+](=O)[O-])c1	3	-1	10*	46	-6
CC1CCN(C(=O)c2cc(S(=O)(=O)N3CCCCC3)c[nH]2)CC1	-1	-2	-1	-5	-4
CCCCn1c(/N=C/c2c[nH]c3ccccc23)nc2ccccc21	-7	13	23*	13	-5
CCCCNC(=O)C1C(c2ccc(OC)cc2)=Nc2ccccc2N1C(=O)Cc1cc(OC)cc(OC)c1 (stereo unspecified)	.	0	.	.	.
CCC(=O)NC(=S)Nc1ccc(NC(=O)c2ccc(C)c([N+](=O)[O-])c2)cc1	-14	1	34*	-5	-1
COc1ccc(/C=N\NC(=O)c2ccccc2Br)cc1COc1c(F)c(F)cc(F)c1F	-7	0	-6	16	-7
CC(C)C(=O)Nc1cccc(NC(=S)NC(=O)c2ccc3c(c2)OCO3)c1	-15	1	12*	-4	-3
CCCCC(=O)N(C)c1c(CC)nc2c(OCc3cc(Cl)cc(Cl)c3)cccn12	.	0	.	21	.
Oc1cccc(Nc2nc(O)c(/C=C3\C=Nc4ccccc43)s2)c1	-53	6	21*	-3	-6
C/C(=N/Nc1ccc([N+](=O)[O-])cc1)c1c[nH]c2ccccc12	-96	5	29*	39	0
Clc1cccc(Cl)c1Cn1ccc(C2CC2)n1	-9	4	-2	8	3
O=C(NCC1OCCc2ccccc21)c1ccc(NC(=O)c2cccc(Br)c2)cc1 (stereo unspecified)	-2	0	28*	-1	0
NC(=O)c1ccc(NC(=O)Nc2ccc3c(c2)OCO3)cc1	6	0	13*	-3	0
CC(=O)NC1CCCc2c1cnn2-c1ccc(C(C)(C)C)cc1 (stereo unspecified)	2	0	1	-3	0
O=C(Cn1cc(C(F)(F)F)ccc1=O)N1CCc2ccccc2C1	.	1	-1	16	5
C=CC1CN2CCC1CC2C(O)c1ccnc2ccc(OC)cc12 (stereo unspecified)	.	.	-5	-13	.
OC(CN1CCN(c2ccccn2)CC1)Cn1c2ccc(Cl)cc2c2cc(Cl)ccc21 (stereo unspecified)	-14	5	19*	20	-5
CC(=O)Nc1ccc(NC(=O)c2ccc(NS(=O)(=O)c3cc(C(C)(C)C)ccc3C)cc2)cc1	-4	4	17*	-5	0
Nc1nc2c(ncn2[C@@H]2O[C@H](CNCc3ccccc3)[C@@H](O)[C@H]2O)c(=O)[nH]1	.	0	.	-10	.
NC(=O)NC[C@@H]1CC[C@@H](Cc2ccc(-c3ccccc3)cc2)O1	.	0	2	-7	.
Cc1cccc(-c2nnc(SCC(=O)c3ccc(O)cc3O)n2C)c1	-2	-1	3	-4	0
CCCCCCCCCCCCN1[C@@H](CC(=O)O)c2cc(C(F)(F)F)ccc2S1(=O)=O	.	14	-3	58*	-8
Cc1cccn2cc(-c3cccc(NC(=O)c4cccs4)c3)nc12	1	-3	23*	8	-1
C[C@H](CO)N1C[C@H](C)[C@@H](CN(C)Cc2ccc(C(=O)O)cc2)Oc2ncc(-c3ccc(C(=O)N(C)C)cc3)cc2C1=O	.	0	.	-9	.
COC(=O)N/N=C/c1ccc(OC(=O)/C=C/c2ccco2)cc1	-1	2	11*	-5	-2
O=C(O)c1ccc(CN(c2ccccn2)S(=O)(=O)c2ccccc2)cc1	-4	0	1	-4	-1
O=C(Cc1ccccc1[N+](=O)[O-])NCC1(c2cccc3c2OCO3)OCCO1	.	0	1	-3	.

Bioassay records deposited in PubChem BioAssay by Sanford-Burnham Center for Chemical Genomics.
